# Data reported in publication PMC11574364.
# Assays:
# Experiment in all cases: protein domain microarray probed with biotinylated miRNA; Domain array: 20 mM Tris-HCl pH 7.4, 200 mM KCl, 0.2 mM EDTA, 0.05% NP40, 2 ug/ul heparin, overnight 4 C. ORF array: PBS pH 7.0 with RNase inhibitor, 100 ng RNA; high values mean tight binding
# Conditions in all cases: ssRNA
# [1] = target: T1, DAZ4 (Homo sapiens, UniProt Q86SG3)
# T1 sequence: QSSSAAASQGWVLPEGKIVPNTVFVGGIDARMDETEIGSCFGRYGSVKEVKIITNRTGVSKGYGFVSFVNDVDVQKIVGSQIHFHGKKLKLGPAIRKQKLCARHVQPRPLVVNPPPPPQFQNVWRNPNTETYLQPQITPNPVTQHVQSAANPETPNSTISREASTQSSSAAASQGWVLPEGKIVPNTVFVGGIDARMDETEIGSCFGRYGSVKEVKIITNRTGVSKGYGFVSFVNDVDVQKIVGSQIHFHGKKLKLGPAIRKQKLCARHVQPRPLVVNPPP
# [2] = target: T2, hnRNP-M(1-2) (Homo sapiens, UniProt P52272)
# T2 sequence: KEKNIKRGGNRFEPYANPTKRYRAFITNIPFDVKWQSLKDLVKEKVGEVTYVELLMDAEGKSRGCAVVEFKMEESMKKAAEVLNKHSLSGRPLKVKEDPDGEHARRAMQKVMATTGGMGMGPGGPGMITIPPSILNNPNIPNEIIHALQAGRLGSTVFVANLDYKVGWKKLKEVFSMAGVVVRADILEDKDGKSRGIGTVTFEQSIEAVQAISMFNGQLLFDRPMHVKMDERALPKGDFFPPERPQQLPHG
# [3] = target: hnRNP-A3 (Homo sapiens, UniProt P51991)
# [4] = target: T3, LARP7(2) (Homo sapiens, UniProt Q4G0J3)
# T3 sequence: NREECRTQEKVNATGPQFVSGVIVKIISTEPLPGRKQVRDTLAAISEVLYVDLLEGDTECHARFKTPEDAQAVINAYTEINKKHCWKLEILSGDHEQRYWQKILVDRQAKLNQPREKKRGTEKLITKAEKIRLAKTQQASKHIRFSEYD
# [5] = target: hnRNP-A1 (Homo sapiens, UniProt P09651)
# [6] = target: eIF3-delta (Homo sapiens, UniProt O75821)
# [7] = target: T4, hnRNP-R (Homo sapiens, UniProt O43390)
# T4 sequence: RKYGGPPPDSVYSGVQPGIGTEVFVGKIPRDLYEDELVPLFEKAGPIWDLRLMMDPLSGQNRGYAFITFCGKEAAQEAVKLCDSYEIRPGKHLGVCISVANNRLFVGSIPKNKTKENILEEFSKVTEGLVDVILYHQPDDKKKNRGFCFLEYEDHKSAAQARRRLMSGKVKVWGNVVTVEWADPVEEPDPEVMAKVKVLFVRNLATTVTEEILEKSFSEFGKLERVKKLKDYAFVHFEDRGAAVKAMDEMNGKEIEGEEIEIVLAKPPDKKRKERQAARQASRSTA
# [8] = target: T5, LKAP (Homo sapiens, UniProt Q9Y4F3)
# T5 sequence: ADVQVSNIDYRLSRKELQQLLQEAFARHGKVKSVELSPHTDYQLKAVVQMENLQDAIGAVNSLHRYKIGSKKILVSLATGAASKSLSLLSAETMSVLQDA
# [9] = target: T6, DAZ1 (Homo sapiens, UniProt Q9NQZ3)
# T6 sequence: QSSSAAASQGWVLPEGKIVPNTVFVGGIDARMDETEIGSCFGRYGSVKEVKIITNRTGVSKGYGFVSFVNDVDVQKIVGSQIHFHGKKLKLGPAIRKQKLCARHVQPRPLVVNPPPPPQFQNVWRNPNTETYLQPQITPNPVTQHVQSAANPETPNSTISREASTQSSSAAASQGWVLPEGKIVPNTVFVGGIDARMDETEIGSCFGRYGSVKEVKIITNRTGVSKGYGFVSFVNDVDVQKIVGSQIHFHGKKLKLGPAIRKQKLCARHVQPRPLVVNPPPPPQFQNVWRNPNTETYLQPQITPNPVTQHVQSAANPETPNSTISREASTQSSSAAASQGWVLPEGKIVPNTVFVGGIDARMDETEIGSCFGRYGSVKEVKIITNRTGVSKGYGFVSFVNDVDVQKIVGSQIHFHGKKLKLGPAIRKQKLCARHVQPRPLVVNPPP
# [10] = target: G3BP-1 (Homo sapiens, UniProt Q13283)
# [11] = target: T7, DAZL (Homo sapiens, UniProt Q92904)
# T7 sequence: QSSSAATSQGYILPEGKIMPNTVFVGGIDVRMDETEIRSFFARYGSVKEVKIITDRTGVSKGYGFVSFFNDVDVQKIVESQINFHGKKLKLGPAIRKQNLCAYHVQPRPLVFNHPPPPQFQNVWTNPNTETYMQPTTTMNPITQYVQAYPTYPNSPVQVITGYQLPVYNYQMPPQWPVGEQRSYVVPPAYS
# [12] = target: T8, NOL8 (Homo sapiens, UniProt Q76FK4)
# T8 sequence: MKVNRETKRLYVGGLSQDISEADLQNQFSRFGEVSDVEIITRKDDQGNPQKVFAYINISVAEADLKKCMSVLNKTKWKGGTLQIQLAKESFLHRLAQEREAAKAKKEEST
# [13] = target: T9, hnRNP-A0 (Homo sapiens, UniProt Q13151)
# T9 sequence: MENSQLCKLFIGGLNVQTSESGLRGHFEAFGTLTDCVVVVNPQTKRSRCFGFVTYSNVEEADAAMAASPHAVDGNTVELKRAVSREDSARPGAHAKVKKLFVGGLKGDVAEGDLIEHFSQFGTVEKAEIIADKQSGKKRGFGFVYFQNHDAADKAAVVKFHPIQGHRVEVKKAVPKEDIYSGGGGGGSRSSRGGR
# [14] = target: T10, NeuN (Homo sapiens, UniProt A6NFN3)
# T10 sequence: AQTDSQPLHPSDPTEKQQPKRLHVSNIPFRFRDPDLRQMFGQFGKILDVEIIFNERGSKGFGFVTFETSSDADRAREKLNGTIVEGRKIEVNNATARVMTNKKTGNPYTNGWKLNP
# [15] = target: T11, hnRNP-2H9 (Homo sapiens, UniProt P31942)
# T11 sequence: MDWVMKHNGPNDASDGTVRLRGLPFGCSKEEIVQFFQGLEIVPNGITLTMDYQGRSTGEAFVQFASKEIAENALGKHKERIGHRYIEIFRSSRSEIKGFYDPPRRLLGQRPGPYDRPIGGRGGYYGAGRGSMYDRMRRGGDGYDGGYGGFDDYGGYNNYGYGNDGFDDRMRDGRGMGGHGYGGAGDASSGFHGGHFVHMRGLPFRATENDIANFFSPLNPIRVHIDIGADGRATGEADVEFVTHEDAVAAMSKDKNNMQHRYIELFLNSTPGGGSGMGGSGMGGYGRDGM
# [16] = target: T12, CPEB4 (Homo sapiens, UniProt Q17RY0)
# T12 sequence: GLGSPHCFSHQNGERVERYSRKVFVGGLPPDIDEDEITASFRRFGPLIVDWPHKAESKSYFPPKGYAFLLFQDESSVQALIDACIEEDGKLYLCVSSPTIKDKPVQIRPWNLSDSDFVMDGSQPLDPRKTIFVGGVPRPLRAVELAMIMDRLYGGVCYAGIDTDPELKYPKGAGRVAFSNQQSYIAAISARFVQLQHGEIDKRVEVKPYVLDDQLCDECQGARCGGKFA
# [17] = target: CELF5(3) (Homo sapiens, UniProt Q8N6W0)
# [18] = target: CPEB1 (Homo sapiens, UniProt Q9BZB8)
# [19] = target: T13, MYEF2(3) (Homo sapiens, UniProt Q9P2K5)
# T13 sequence: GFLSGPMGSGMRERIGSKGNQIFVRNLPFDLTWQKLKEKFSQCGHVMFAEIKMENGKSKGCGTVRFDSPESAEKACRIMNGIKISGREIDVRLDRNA
# [20] = target: T14, CstF-64T (Homo sapiens, UniProt Q9H0L4)
# T14 sequence: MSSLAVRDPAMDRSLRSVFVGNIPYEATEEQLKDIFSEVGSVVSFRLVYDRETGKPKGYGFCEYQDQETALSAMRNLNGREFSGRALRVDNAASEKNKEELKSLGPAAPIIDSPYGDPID
# G3BP-1, sequence (Q13283 320-435): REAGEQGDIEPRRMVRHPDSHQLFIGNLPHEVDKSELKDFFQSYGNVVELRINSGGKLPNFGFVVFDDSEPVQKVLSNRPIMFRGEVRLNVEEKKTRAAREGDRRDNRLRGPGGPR
# CELF5(3), sequence (Q8N6W0 376-485): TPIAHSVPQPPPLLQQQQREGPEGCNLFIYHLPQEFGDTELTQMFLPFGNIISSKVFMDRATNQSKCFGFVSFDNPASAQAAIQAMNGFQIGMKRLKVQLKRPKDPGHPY
# eIF3-delta, sequence (O75821 220-320, stated change not applied): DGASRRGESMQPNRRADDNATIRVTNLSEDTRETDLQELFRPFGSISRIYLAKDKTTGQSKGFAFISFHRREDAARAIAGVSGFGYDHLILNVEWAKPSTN
# hnRNP-A3, sequence (P51991 15-225): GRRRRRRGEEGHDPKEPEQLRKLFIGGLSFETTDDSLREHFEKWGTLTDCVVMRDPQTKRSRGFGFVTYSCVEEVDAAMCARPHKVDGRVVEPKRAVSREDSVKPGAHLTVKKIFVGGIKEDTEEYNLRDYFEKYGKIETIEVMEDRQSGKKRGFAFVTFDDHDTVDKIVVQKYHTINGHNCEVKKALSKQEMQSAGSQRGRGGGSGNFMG
# CPEB1, sequence (Q9BZB8 290-531): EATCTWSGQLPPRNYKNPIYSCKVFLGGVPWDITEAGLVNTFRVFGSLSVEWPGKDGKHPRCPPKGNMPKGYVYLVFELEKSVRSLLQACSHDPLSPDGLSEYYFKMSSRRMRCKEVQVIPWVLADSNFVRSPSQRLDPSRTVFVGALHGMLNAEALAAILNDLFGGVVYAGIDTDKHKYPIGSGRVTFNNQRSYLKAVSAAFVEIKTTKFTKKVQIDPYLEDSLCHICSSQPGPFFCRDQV
# hnRNP-A1, sequence (P09651 1-205): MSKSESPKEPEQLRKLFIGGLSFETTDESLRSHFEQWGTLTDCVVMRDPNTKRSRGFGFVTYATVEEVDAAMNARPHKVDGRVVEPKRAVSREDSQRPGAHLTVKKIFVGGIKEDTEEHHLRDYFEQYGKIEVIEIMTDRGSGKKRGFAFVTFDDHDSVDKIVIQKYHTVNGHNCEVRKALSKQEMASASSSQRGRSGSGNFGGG
Sequence,binding signal [1],binding signal [2],binding signal [3],binding signal [4],binding signal [5],binding signal [6],binding signal [7],binding signal [8],binding signal [9],binding signal [10],binding signal [11],binding signal [12],binding signal [13],binding signal [14],binding signal [15],binding signal [16],binding signal [17],binding signal [18],binding signal [19],binding signal [20]
UGAGGUAGUAGGUUGUAUGGUU,778 ± 25.6 fluorescence intensity,1452 ± 3.71 fluorescence intensity,1730 ± 33.6 fluorescence intensity,511 ± 8.38 fluorescence intensity,74.6 ± 1.05 fluorescence intensity,262 ± 21.2 fluorescence intensity,666 ± 24.3 fluorescence intensity,65.2 ± 2.55 fluorescence intensity,673 ± 9.53 fluorescence intensity,1240 ± 13.5 fluorescence intensity,303 ± 13.1 fluorescence intensity,49 ± 3.09 fluorescence intensity,2280 ± 31.4 fluorescence intensity,2130 ± 66 fluorescence intensity,368 ± 23.9 fluorescence intensity,148 ± 21.1 fluorescence intensity,1000 ± 43 fluorescence intensity,312 ± 54.2 fluorescence intensity,560 ± 17.7 fluorescence intensity,853 ± 47 fluorescence intensity
UGAGGUAGUAGGUUGUAUAGUU,215 ± 41.8 fluorescence intensity,581.3 ± 5.61 fluorescence intensity,952 ± 63 fluorescence intensity,179 ± 11.7 fluorescence intensity,22 ± 6.92 fluorescence intensity,80.4 ± 7.03 fluorescence intensity,109 ± 5.8 fluorescence intensity,,193 ± 22.1 fluorescence intensity,286 ± 21.3 fluorescence intensity,94.2 ± 11 fluorescence intensity,20.3 ± 2.97 fluorescence intensity,1310 ± 111 fluorescence intensity,866 ± 44.2 fluorescence intensity,151 ± 11.1 fluorescence intensity,82.4 ± 7.2 fluorescence intensity,450 ± 137 fluorescence intensity,110 ± 9.17 fluorescence intensity,190.1 ± 1.74 fluorescence intensity,387 ± 8.85 fluorescence intensity
UAGCUUAUCAGACUGAUGUUGA,570 ± 34.9 fluorescence intensity,584 ± 19 fluorescence intensity,80.5 ± 23 fluorescence intensity,66.2 ± 4.35 fluorescence intensity,,20.5 ± 2.47 fluorescence intensity,,,550 ± 15.3 fluorescence intensity,219 ± 29.7 fluorescence intensity,238 ± 9.04 fluorescence intensity,,153 ± 38.7 fluorescence intensity,1430 ± 113 fluorescence intensity,,52.4 ± 15.6 fluorescence intensity,118 ± 40.8 fluorescence intensity,37.9 ± 2.09 fluorescence intensity,39.3 ± 2.37 fluorescence intensity,109 ± 3.13 fluorescence intensity
CAGUGCAAUGAUGAAAGGGCAU,178.74 ± 0.0495 fluorescence intensity,946.9 ± 2.02 fluorescence intensity,1370 ± 25 fluorescence intensity,288 ± 8.61 fluorescence intensity,40.7 ± 3.35 fluorescence intensity,113 ± 14 fluorescence intensity,113 ± 6.25 fluorescence intensity,37.5 ± 1.56 fluorescence intensity,153 ± 10.6 fluorescence intensity,1860 ± 70.5 fluorescence intensity,42.2 ± 30.1 fluorescence intensity,34.8 ± 9.25 fluorescence intensity,990 ± 34.9 fluorescence intensity,2230 ± 258 fluorescence intensity,533 ± 18.5 fluorescence intensity,55.3 ± 15.5 fluorescence intensity,378 ± 41 fluorescence intensity,186 ± 8.15 fluorescence intensity,261.9 ± 2.02 fluorescence intensity,418 ± 14.4 fluorescence intensity
AGAGGUAGUAGGUUGCAUAGUU,934 ± 29.1 fluorescence intensity,1710 ± 32.8 fluorescence intensity,2440 ± 28.8 fluorescence intensity,400 ± 39.4 fluorescence intensity,62.9 ± 11.7 fluorescence intensity,231 ± 8.61 fluorescence intensity,362 ± 6.89 fluorescence intensity,41.4 ± 3.31 fluorescence intensity,814 ± 10.2 fluorescence intensity,1220 ± 45.7 fluorescence intensity,362 ± 63.4 fluorescence intensity,33.7 ± 0.233 fluorescence intensity,3219 ± 6.02 fluorescence intensity,2786.2 ± 1.57 fluorescence intensity,466 ± 9.64 fluorescence intensity,130 ± 29.4 fluorescence intensity,1050 ± 99.1 fluorescence intensity,377 ± 32.4 fluorescence intensity,578 ± 21.2 fluorescence intensity,1930 ± 88 fluorescence intensity
UGAGGUAGUAGGUUGUGUGGUU,843.32 ± 0.516 fluorescence intensity,1470 ± 31 fluorescence intensity,1660 ± 31.6 fluorescence intensity,632 ± 5.09 fluorescence intensity,77.3 ± 27.2 fluorescence intensity,338 ± 7.23 fluorescence intensity,693 ± 1.68 fluorescence intensity,91.94 ± 0.665 fluorescence intensity,709 ± 20.1 fluorescence intensity,1380 ± 17 fluorescence intensity,433 ± 5.39 fluorescence intensity,66.3 ± 9.47 fluorescence intensity,2115 ± 15 fluorescence intensity,1967 ± 2.72 fluorescence intensity,443 ± 62 fluorescence intensity,290 ± 49.8 fluorescence intensity,1040 ± 35.6 fluorescence intensity,462.1 ± 2.31 fluorescence intensity,635 ± 16.7 fluorescence intensity,1870 ± 24.6 fluorescence intensity
